Experimental data taken from PubChem BioAssay AID1159580 (chemical genetic matrix, 2015).
The whole screen tested about 5,500 compounds, of which about 2,000 (36%) were called active. Roughly 18% stayed inconclusive and do not appear here. Rule as the data show it: active = normalized growth mostly below about 0.91 (no sharp cut-off); inconclusive = no clear call, values can overlap the other calls; inactive = mostly above about 0.92. The list shows a part of the results.

Test: chemical genetic growth profiling, strain panel (AID 1159580);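 also: tested at 20 µM; growth read once vehicle control cultures reached saturation at 30 °C; 1 = growth at the plate median or of vehicle wells; lower values mean less growth of the strain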
Conditions: growth OD

Measured: normalized growth

COc1ccc2c(c1OC)C(=O)O[C@@H]2[C@H]1c2cc3c(cc2CCN1C)OCO3
inactive: S. cerevisiae deletion strains, locus YJR075W, strain HOC1, stronger effect = lower value 1.02 | S. cerevisiae deletion strains, locus YKL009W, strain mrt4, stronger effect = lower value 1.03 | S. cerevisiae deletion strains, locus YKL068W, stronger effect = lower value 1.02 | S. cerevisiae deletion strains, locus YKL085W, strain MDH1 (second series), stronger effect = lower value 1.04 | S. cerevisiae deletion strains, locus YKL085W, strain MDH1, stronger effect = lower value 1.04 | S. cerevisiae deletion strains, locus YKL160W, strain elf1, stronger effect = lower value 0.974 | S. cerevisiae deletion strains, locus YKL190W, strain CNB1, stronger effect = lower value 1.02 | S. cerevisiae deletion strains, locus YKR001C, strain vps1, stronger effect = lower value 1.03 | S. cerevisiae deletion strains, locus YKR026C, strain gcn3, stronger effect = lower value 0.998 | S. cerevisiae deletion strains, locus YKR091W, strain srl3, stronger effect = lower value 0.997 | S. cerevisiae deletion strains, locus YLL001W, strain dnm1, stronger effect = lower value 0.994 | S. cerevisiae deletion strains, locus YLL026W, stronger effect = lower value 0.992 | S. cerevisiae deletion strains, locus YLL041C, strain sdh2, stronger effect = lower value 1 | S. cerevisiae deletion strains, locus YLR027C, strain aat2, stronger effect = lower value 0.996 | S. cerevisiae deletion strains, locus YLR039C, strain RIC1, stronger effect = lower value 1.07 | S. cerevisiae deletion strains, locus YLR058C, strain SHM2, stronger effect = lower value 1.02 | S. cerevisiae deletion strains, locus YLR102C, strain apc9, stronger effect = lower value 1.01 | S. cerevisiae deletion strains, locus YLR113W, strain HOG1, stronger effect = lower value 0.991 | S. cerevisiae deletion strains, locus YLR221C, strain rsa3, stronger effect = lower value 0.983 | S. cerevisiae deletion strains, locus YLR258W, strain gsy2, stronger effect = lower value 0.988 | S. cerevisiae deletion strains, locus YLR262C, strain YPT6 (second series), stronger effect = lower value 0.98 | S. cerevisiae deletion strains, locus YLR262C, strain YPT6, stronger effect = lower value 1.04 | S. cerevisiae deletion strains, locus YLR268W, strain sec22, stronger effect = lower value 1.01 | S. cerevisiae deletion strains, locus YLR320W, strain mms22, stronger effect = lower value 0.967 | S. cerevisiae deletion strains, locus YLR330W, strain CHS5, stronger effect = lower value 1.02 | S. cerevisiae deletion strains, locus YLR342W, strain FKS1 (second series), stronger effect = lower value 1.06 | S. cerevisiae deletion strains, locus YLR342W, strain FKS1, stronger effect = lower value 0.984 | S. cerevisiae deletion strains, locus YLR357W, strain rsc2, stronger effect = lower value 0.998 | S. cerevisiae deletion strains, locus YLR370C, strain arc18, stronger effect = lower value 1 | S. cerevisiae deletion strains, locus YLR371W, strain rom2, stronger effect = lower value 1.02 | S. cerevisiae deletion strains, locus YLR384C, strain iki3, stronger effect = lower value 0.983 | S. cerevisiae deletion strains, locus YLR418C, strain cdc73, stronger effect = lower value 1.02 | S. cerevisiae deletion strains, locus YML016C, strain PPZ1, stronger effect = lower value 1.01 | S. cerevisiae deletion strains, locus YML032C, strain rad52, stronger effect = lower value 1.03 | S. cerevisiae deletion strains, locus YML120C, strain ndi1, stronger effect = lower value 0.985 | S. cerevisiae deletion strains, locus YML124C, strain tub3, stronger effect = lower value 1.02 | S. cerevisiae deletion strains, locus YMR058W, strain fet3, stronger effect = lower value 0.998 | S. cerevisiae deletion strains, locus YMR078C, strain ctf18, stronger effect = lower value 1.03 | S. cerevisiae deletion strains, locus YMR125W, strain sto1, stronger effect = lower value 0.988 | S. cerevisiae deletion strains, locus YMR129W, stronger effect = lower value 1 | S. cerevisiae deletion strains, locus YMR205C, strain PFK2, stronger effect = lower value 0.971 | S. cerevisiae deletion strains, locus YMR223W, strain ubp8, stronger effect = lower value 1.03 | S. cerevisiae deletion strains, locus YMR231W, strain pep5, stronger effect = lower value 0.993 | S. cerevisiae deletion strains, locus YMR263W, strain SAP30, stronger effect = lower value 1.01 | S. cerevisiae deletion strains, locus YMR307W, strain GAS1, stronger effect = lower value 1.09 | S. cerevisiae deletion strains, locus YNL067W, strain RPL9B, stronger effect = lower value 1.01 | S. cerevisiae deletion strains, locus YNL071W, strain lat1, stronger effect = lower value 0.997 | S. cerevisiae deletion strains, locus YNL128W, strain TEP1, stronger effect = lower value 1.02 | S. cerevisiae deletion strains, locus YNL153C, strain GIM3, stronger effect = lower value 1.01 | S. cerevisiae deletion strains, locus YNL183C, strain NPR1, stronger effect = lower value 0.953 | S. cerevisiae deletion strains, locus YNL209W, strain ssb2, stronger effect = lower value 0.993 | S. cerevisiae deletion strains, locus YNL233W, strain BNI4, stronger effect = lower value 1.02 | S. cerevisiae deletion strains, locus YNL248C, strain rpa49, stronger effect = lower value 0.999 | S. cerevisiae deletion strains, locus YNL250W, strain rad50, stronger effect = lower value 1.02 | S. cerevisiae deletion strains, locus YNL271C, strain bni1, stronger effect = lower value 1.01 | S. cerevisiae deletion strains, locus YNL298W, strain CLA4, stronger effect = lower value 1.03 | S. cerevisiae deletion strains, locus YNL307C, strain MCK1, stronger effect = lower value 1.02 | S. cerevisiae deletion strains, locus YNL322C, strain KRE1 (second series), stronger effect = lower value 0.99 | S. cerevisiae deletion strains, locus YNL322C, strain KRE1, stronger effect = lower value 1.01 | S. cerevisiae deletion strains, locus YNR049C, strain mso1, stronger effect = lower value 0.996 | S. cerevisiae deletion strains, locus YNR052C, strain pop2, stronger effect = lower value 1.02 | S. cerevisiae deletion strains, locus YOL006C, strain TOP1, stronger effect = lower value 1.04 | S. cerevisiae deletion strains, locus YOL012C, strain htz1 1.03 | S. cerevisiae deletion strains, locus YOL147C, strain pex11, stronger effect = lower value 1.02 | S. cerevisiae deletion strains, locus YOR001W, strain rrp6, stronger effect = lower value 0.998 | S. cerevisiae deletion strains, locus YOR061W, strain CKA2, stronger effect = lower value 1.02 | S. cerevisiae deletion strains, locus YOR069W, strain VPS5, stronger effect = lower value 1.02 | S. cerevisiae deletion strains, locus YOR070C, strain gyp1, stronger effect = lower value 0.984 | S. cerevisiae deletion strains, locus YOR080W, strain dia2, stronger effect = lower value 0.987 | S. cerevisiae deletion strains, locus YOR083W, strain WHI5, stronger effect = lower value 0.985 | S. cerevisiae deletion strains, locus YOR106W, strain vam3, stronger effect = lower value 0.972 | S. cerevisiae deletion strains, locus YOR136W, strain idh2, stronger effect = lower value 1.02 | S. cerevisiae deletion strains, locus YOR144C, strain elg1, stronger effect = lower value 1.02 | S. cerevisiae deletion strains, locus YOR184W, strain ser1, stronger effect = lower value 1.04 | S. cerevisiae deletion strains, locus YOR231W, strain MKK1, stronger effect = lower value 0.994 | S. cerevisiae deletion strains, locus YOR265W, strain rbl2, stronger effect = lower value 0.996 | S. cerevisiae deletion strains, locus YOR270C, strain vph1, stronger effect = lower value 1.01 | S. cerevisiae deletion strains, locus YOR290C, strain snf2, stronger effect = lower value 0.989 | S. cerevisiae deletion strains, locus YOR316C, strain cot1, stronger effect = lower value 1.02 | S. cerevisiae deletion strains, locus YPL051W, strain arl3, stronger effect = lower value 0.976 | S. cerevisiae deletion strains, locus YPL055C, strain LGE1, stronger effect = lower value 1.03 | S. cerevisiae deletion strains, locus YPL078C, strain atp4, stronger effect = lower value 1 | S. cerevisiae deletion strains, locus YPL106C, strain sse1, stronger effect = lower value 0.976 | S. cerevisiae deletion strains, locus YPL240C, strain hsp82, stronger effect = lower value 0.995 | S. cerevisiae deletion strains, locus YPL241C, strain CIN2, stronger effect = lower value 1.01 | S. cerevisiae deletion strains, locus YPL256C, strain CLN2, stronger effect = lower value 0.971 | S. cerevisiae deletion strains, locus YPR119W, strain clb2, stronger effect = lower value 1.02 | S. cerevisiae deletion strains, locus YPR141C, strain kar3, stronger effect = lower value 1.03 | S. cerevisiae deletion strains, locus YPR163C, strain tif3, stronger effect = lower value 1.03 | S. cerevisiae deletion strains, locus YPR167C, strain met16, stronger effect = lower value 1.02 | S. cerevisiae deletion strains, strain wtn01, stronger effect = lower value 1.02 | S. cerevisiae strains, strain wild type, stronger effect = lower value 1.01
